Results as given in ChEMBL document CHEMBL1201862, “PubChem BioAssay data set” (2004).
Several values for one entry are separate records, joined by “and”; a condition that tells them apart may be missing. Equal values may be shown once. In all, about 75,000 compounds went through this assay and about 5,700 (7.6%) were called active. Another 7% or so got no clear call; they are omitted. The calls are words filed in the database; no cut-off is given here. The entries come from a sample that favours actives as a whole.

Each molecule was assayed against T1, 3-hydroxyacyl-CoA dehydrogenase type-2 (Homo sapiens) (UniProt Q99714) (assay: qHTS Assay for Inhibitors of HSD17B4, hydroxysteroid (17-beta) dehydrogenase 4.).
T1 sequence (whole entry): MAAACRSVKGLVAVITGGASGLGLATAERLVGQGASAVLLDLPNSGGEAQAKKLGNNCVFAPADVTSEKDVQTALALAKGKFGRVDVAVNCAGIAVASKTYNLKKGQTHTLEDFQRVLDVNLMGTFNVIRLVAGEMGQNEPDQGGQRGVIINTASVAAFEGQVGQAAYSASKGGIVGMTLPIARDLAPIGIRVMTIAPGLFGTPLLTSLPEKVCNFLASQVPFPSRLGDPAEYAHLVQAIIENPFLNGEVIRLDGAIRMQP
Format: functional

| Compound | Potency |
| --- | --- |
| O=C(O)c1cc(-c2ccc(F)cc2F)ccc1O | 31.6 µM (active) and 12.6 µM (active) |
| Cc1c(OCC(=O)OC(C)C)ccc2c3c(c(=O)oc12)CCC3 | inactive |
